Screening results as filed in PubChem.
Many of the other results were omitted from the sample, so hits are more common in it than they were.
CHX counter: counter-screen hit for Shiga toxin inhibitors, cycloheximide; cell reporter, cycloheximide protein synthesis inhibition counterscreen; max response, %; 300,000 compounds, 12% hits; AID 2314; in the data active means max response mostly above about 13%, no sharp cut-off; inactive means mostly below about 14%; further: read at 38.3 µM for the half of the compounds with a filed dose; 0% is about no effect
NS1 function inh: inhibitors of influenza NS1 protein function. Potency, µM (highest dose often 46.1 µM), for the others: top-dose activity, positive = more growth. 270,000 compounds, 0.4% hits. AID 2326; further: potency means the concentration at half of the fitted maximal effect; actives are rising curves; nearly all actives have a fitted effect of over 50% in size
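S. cerevisiae expressing influenza A NS1, grown in glucose, washed, then diluted 1:100 into pH 6.0 -URA galactose medium with 23 nl compound. Growth recovery read as OD600; NS1-free strain serves as control.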
SARS PLpro yeast: SARS-CoV PLP inhibition in yeast; S. cerevisiae expressing SARS-CoV PLpro, growth rescue; Potency, µM (doses to about 32.9 µM), inactives show at the top dose activity, positive = growth rescue, hits mostly activators; 330,000 compounds, 0.19% hits; AID 485353; further: potency means the concentration at half of the fitted maximal effect; 0% is about no effect; nearly all actives have a fitted effect of over 55% in size
TbPYK inhibitor: inhibitors of Trypanosoma brucei pyruvate kinase. Q57TT1. TbPYK enzyme, Kinase-Glo Plus ATP luminescence, 45 min. Potency, µM (doses to about 76.8 µM), without a hit: at the top dose activity, negative = inhibition, actives largely listed as inhibitors. 410,000 compounds, 0.12% hits; active means well fitted curve in the direction sought with a large enough effect; inconclusive means small, poorly fitted or top-dose-only effect, or another doubt; inactive means no such curve, though single readings can be large; an effect the other way counts as inactive or inconclusive; further: potency means the concentration at half of the fitted maximal effect; on the % scale 0 is the no-effect control and ±100 the full control effect; nearly all actives have a fitted effect of over 50% in size
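Luminescent Kinase-Glo Plus end-point after 45 min room-temperature reaction of T. brucei pyruvate kinase started with 130 uM ADP (final). Buffer TEA 50 mM pH 7.2 with KCl, MgCl2, BSA, Tween-20; titration-based qHTS with fitted concentration-effect curves.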
Shiga toxin inh: Shiga toxin inhibition | Vero cells, Shiga toxin protein synthesis inhibition reporter | 290,000 compounds, 9.2% hits | inhibition, % at 38.7 µM; in the data active means inhibition mostly above about 28%, no sharp cut-off; inactive means mostly below about 43%; further: 0% is about no effect
LmPK inhibitor: LmPK (Leishmania mexicana) enzyme inhibition | Potency, µM (highest dose often 57.5 µM), inactives show top-dose activity change, negative = inhibition, hits mostly inhibitors | purified LmPK, Kinase-Glo ATP luminescence, 1 h | 290,000 compounds, 0.37% hits; active means well fitted curve in the direction sought with a large enough effect; inconclusive means small, poorly fitted or top-dose-only effect, or another doubt; inactive means no such curve, though single readings can be large; an effect the other way counts as inactive or inconclusive; further: potency means the concentration at half of the fitted maximal effect; on the % scale 0 is the no-effect control and ±100 the full control effect
Target sequence (Q27686 whole entry, looked up): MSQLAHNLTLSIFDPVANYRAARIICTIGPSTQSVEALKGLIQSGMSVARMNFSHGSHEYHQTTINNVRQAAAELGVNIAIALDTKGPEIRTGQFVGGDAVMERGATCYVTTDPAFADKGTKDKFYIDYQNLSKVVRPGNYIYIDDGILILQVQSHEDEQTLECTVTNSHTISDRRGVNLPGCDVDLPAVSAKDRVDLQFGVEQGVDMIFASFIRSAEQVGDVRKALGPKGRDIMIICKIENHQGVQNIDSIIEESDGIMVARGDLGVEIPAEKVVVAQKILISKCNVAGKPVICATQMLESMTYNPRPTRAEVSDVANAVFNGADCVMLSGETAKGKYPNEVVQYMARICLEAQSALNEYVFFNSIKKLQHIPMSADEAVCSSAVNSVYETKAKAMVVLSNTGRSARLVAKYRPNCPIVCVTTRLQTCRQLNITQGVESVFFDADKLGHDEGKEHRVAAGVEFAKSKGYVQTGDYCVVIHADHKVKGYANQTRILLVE
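ATP generated from ADP (0.1 mM) and PEP (0.5 mM) by 0.1 nM LmPK over 1 h at room temperature (pH 7.2 imidazole buffer) was detected by coupled luciferase luminescence. Values were normalized to uninhibited and no-enzyme wells.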
Flu NS1 inh: validation of influenza NS1 protein function inhibitors; shares compounds with NS1 function inh; influenza NS1 function cell assay, 15-point titration; activity change, negative = inhibition, % at 32.9 µM; 1,400 tested, under 10 active; AID 492980; further: 0% is about no effect
PR8 titer: influenza virus titer reduction, NS1 project. shares compounds with NS1 function inh. MDCK infected influenza A/PR/8/34, virus titer TCID50; active compounds read low. virus titer (log TCID50), log10 TCID50 at 5 µM. 95 compounds, 30% hits; call rule not given here
* marks the source's active call; other numbers are inactive results; ? = inconclusive; . = not tested or not shown. Unless noted, the call rests on the fitted dose curve.

SMILES | CHX counter | NS1 function inh | SARS PLpro yeast | TbPYK inhibitor | Shiga toxin inh | LmPK inhibitor | Flu NS1 inh | others
CCCCCCCN1C/C=C\C(c2ccc(OC)cc2)N(Cc2ccc(F)cc2)C(=O)[C@H]1Cc1ccccc1 (stereo partly specified) | -3 | ? | 0% | 9% | -4 | 3% | -27
Cc1cc(C)c(S(=O)(=O)c2cccc(C)c2C)c(=O)[nH]1 | -2 | 12% | 0% | 3% | 1 | 0% | .
COc1ccc(/C=C(\C#N)C(=O)OCC(=O)NC(C)c2ccccc2)cc1 (stereo unspecified) | -2 | -3% | 15% | -1% | 8 | -4% | .
Cc1ccc(-c2noc(C3CCCN(C(=O)c4ccccc4Br)C3)n2)o1 (stereo unspecified) | 28* | ? | -2% | -20% | 71* | 2% | -10
Cc1ccc(S(=O)(=O)N2CCC(C(=O)Nc3ccccc3N3CCCCC3)CC2)cc1 | 5 | 5µM* | 2% | 0% | -27 | -3% | 4
O=C(c1ccccc1Cl)n1nc(-c2cccnc2)nc1NCc1ccc(F)cc1 | . | . | . | 1% | . | . | .
CCCC(=O)Nc1cccc2c1CCCC2 | 5 | 5.6µM* | -2% | -12% | -10 | 0% | 12
CCn1c(C)cc(C(=O)COC(=O)CNC(=O)c2ccco2)c1C | . | . | . | 1% | . | . | .
CCOC(=O)c1cn2c3c(c(F)c(F)c(F)c3c1=O)SC(N1CCCC1)=N2 | . | 4% | . | . | . | . | .
CCCCC(=O)N/N=C/c1c(O)n(Cc2ccco2)c(=O)[nH]c1=O | 1 | 2% | 0% | -13% | 12 | 10% | .
Cc1cc(OCC(=O)NC(Cc2ccc(Cl)cc2)C(=O)O)c2c(C)c(C)c(=O)oc2c1 (stereo unspecified) | 1 | 7.9µM* | 11% | -18% | -1 | -2% | ? | PR8 titer=8
CCOc1ccc(CCNC(=O)Cc2nn[nH]n2)cc1OCC | -2 | ? | -2% | -3% | -4 | 0% | 9
Cc1nc2c(ncn2-c2ccccc2)c(=O)n1NC(=O)CN1CCN(C)CC1 | -4 | 3.5µM* | 1% | -9% | -23 | -1% | -22
COc1ccc(NC(=O)CSc2nc3ccc(OC)cc3[nH]2)cc1 | 4 | 7% | -1% | 5% | 1 | -4% | .
CCOc1cc(C#N)c(NC(=O)CSc2nnnn2-c2ccc(OC)cc2)cc1OCC | -4 | ? | 1% | -14% | -9 | -2% | -2
NC(=O)[C@H]1CC2(CC(c3cccc(NC(=O)CC(c4ccccc4)c4ccccc4)c3)=NO2)CN1C(=O)CC(c1ccccc1)c1ccccc1 (stereo partly specified) | -4 | 7.1µM* | 2% | 0% | -3 | 2% | 12 | PR8 titer=8
Cn1ncc(N)c1C(=O)Nc1cccc(C(F)(F)F)c1 | 3 | 1% | 0% | 0% | 14 | -4% | .
Cc1c(OC(C)C(=O)N[C@H](C(=O)O)c2ccccc2)ccc2c3c(c(=O)oc12)CCCC3 (stereo partly specified) | -2 | 10µM* | -3% | -6% | -6 | -7% | -5
COc1ccc(-c2noc(CSc3nnc(Cc4ccccc4)n3-c3ccccc3)n2)cc1OC | . | . | . | 3% | . | . | .
Cc1cc2nc(-c3ccc(SCC(=O)Nc4ccc5c(c4)OCCO5)nc3)[nH]c2cc1C | 48* | 1.3µM* | -8% | 0% | 157* | 0% | -1
Cc1nc(C(F)(F)F)c(C(=O)N/N=C(\N)c2cccnc2)s1 | -7 | -1% | 1% | 2% | 41 | 3% | .
Cc1c(Cl)cccc1NC(=O)Nc1nnc(N2CCCCCC2)s1 | . | . | . | -2% | . | . | .
Cn1c(SCC(=O)Nc2ccc(C(=O)O)cc2)nc2scc(-c3ccccc3Cl)c2c1=O | . | . | 4% | 1% | . | . | .
CSc1cccc(NS(=O)(=O)c2ccc(C(C)=O)cc2)c1 | -2 | 3% | 0% | 3% | 19 | 3% | .
Cc1ccc(S(=O)(=O)Nc2ccccc2CNc2ccc(Br)cn2)cc1 | 7 | 2% | -18% | -10% | 8 | 0% | .
SMILES | CHX counter | NS1 function inh | SARS PLpro yeast | TbPYK inhibitor | Shiga toxin inh | LmPK inhibitor | Flu NS1 inh | others
CC(NCc1ccc(S(N)(=O)=O)cc1)C(=O)N1c2ccccc2CC1C (stereo unspecified) | -2 | 7.9µM* | -1% | 15% | -4 | -7% | 3
Cc1ccc(C(=O)N/C(=C\c2ccc(-c3ccc(Br)cc3)o2)C(=O)NC2CCS(=O)(=O)C2)cc1 (stereo unspecified) | -2 | ? | -10% | -7% | 10 | 12% | 3
Cc1cc2cc(CNS(=O)(=O)c3ccc4ccccc4c3)ccc2n1C | 0 | 10µM* | -4% | -2% | -7 | -1% | -22
Cc1cc(C)n(S(=O)(=O)c2cc(C(=O)O)c(Cl)cc2Cl)n1 | 0 | ? | 10% | -1% | -9 | -1% | 10
O=C(N/N=C/CCc1ccccc1)c1ccc(CN2c3cccc4cccc(c34)S2(=O)=O)cc1 | 10 | 8.9µM* | ? | -12% | 13 | 5% | 25
Cc1nc(SCC(=O)NCc2ccco2)c2c3c(sc2n1)CCCC3 | 24* | 4.5µM* | -11% | -14% | 43* | -1% | ?
CCOC(=O)C1=C(c2ccccc2)N=c2s/c(=C\c3ccc(O)cc3)c(=O)n2C1c1cccs1 (stereo unspecified) | 11 | 7.1µM* | -34% | 5% | 5 | 1% | -15
COC(=O)C(NC(C)=O)(Nc1nc2ccc(C)cc2s1)C(F)(F)F (stereo unspecified) | 2 | 8.9µM* | 22% | 3% | -4 | 4% | -5
Cn1cnnc1SCC(C)(C)NS(=O)(=O)c1ccc(Cl)cc1 | -3 | ? | 2% | 5% | -14 | -1% | -7
C[C@H](C(=O)OCO/N=[N+](\[O-])N1CCCC1)c1cccc2ccccc12 | 14 | . | . | . | 15 | . | .
CCCCCCCCCCCCCCC/C=C/[C@@H](O)[C@H](NC(=O)CCCCCCCCCCCCC)OC (tested in a mixture with another compound) | . | -1% | . | . | . | . | .
CC1CCN(C(=O)Cn2c(=O)oc3ccccc32)CC1 | 3 | 3.5µM* | -2% | 1% | -5 | -3% | -2
Cc1ccc2c(C)nc(/N=C(\N)NC(=O)N3c4ccccc4Sc4ccccc43)nc2c1 | 0 | ? | -23% | -2% | -7 | 7% | 2
O=S(=O)(/N=C(/Nc1cccc2ccccc12)c1ccccc1)c1cccs1 | 4 | 14µM* | -6% | -6% | -3 | 4% | -13
Cc1ccc(C)c(NC(=O)Cn2c(=O)n(Cc3ccc4c(c3)OCO4)c(=O)c3oc4ccccc4c32)c1 | . | . | . | 0% | . | . | .
COc1ccc(N(C)C(=O)c2nc(-c3cccc(F)c3)n3c2CCCCC3)c(OC)c1 | . | . | . | -1% | . | . | .
S=C1c2ccccc2CN1c1ccccc1 | 60* | ? | 8% | -6% | 75* | 0% | 1
